We go through 35 compounds from PubChem BioAssay (Tox21).

Results filed as inconclusive are left out. More than one record can exist for a structure, and the calls need not agree. Activity calls are given as the source filed them. Unless noted, calls follow the shape of the full dose curve.
% is scaled to controls: 0 for no effect and ±100 for the full control effect.

Estrogen receptor (Homo sapiens), sequence (P03372 whole entry, looked up): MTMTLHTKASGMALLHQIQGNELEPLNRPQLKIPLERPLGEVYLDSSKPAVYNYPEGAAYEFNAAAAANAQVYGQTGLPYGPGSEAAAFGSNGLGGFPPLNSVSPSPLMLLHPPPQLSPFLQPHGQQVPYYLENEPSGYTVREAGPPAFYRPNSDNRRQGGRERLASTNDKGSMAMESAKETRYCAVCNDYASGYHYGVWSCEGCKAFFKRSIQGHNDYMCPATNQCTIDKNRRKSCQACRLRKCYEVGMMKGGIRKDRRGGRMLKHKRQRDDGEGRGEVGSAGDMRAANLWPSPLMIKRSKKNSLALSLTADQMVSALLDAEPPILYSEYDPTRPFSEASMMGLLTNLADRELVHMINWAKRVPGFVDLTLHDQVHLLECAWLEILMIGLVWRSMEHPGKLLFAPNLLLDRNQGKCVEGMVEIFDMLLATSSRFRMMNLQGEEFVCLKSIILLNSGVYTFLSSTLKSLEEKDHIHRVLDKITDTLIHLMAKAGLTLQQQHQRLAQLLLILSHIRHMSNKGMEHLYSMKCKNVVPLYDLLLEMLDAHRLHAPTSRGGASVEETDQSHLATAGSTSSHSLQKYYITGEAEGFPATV

System in one assay: not listed separately
In words: qHTS assay to identify small molecule agonists of the estrogen receptor beta (ER-beta) signaling pathway - cell viability counter screen (AID 1259380; active = well fitted curve in the direction sought with a large enough effect in the repeat runs; an effect the other way counts as inactive or inconclusive; also: nearly all actives have a fitted effect of over 30% in size). Conditions: ER-beta-bla HEK293T viability, CellTiter-Glo luminescence, 16 h; series mostly up to 92.4 µM; activity change, negative = cytotoxicity: at the top concentration. The gist of the method:
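Cells used were ER-beta-UAS-bla HEK293T in medium with 2% charcoal-stripped FBS. They were treated for 16 hr at 37C. Viability came from CellTiter-Glo luminescence.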
On the technique in general: In qHTS, concentration-response curves come from the screen itself.
`CS(=O)(=O)c1ccc(C(=O)C2C(=O)CCCC2=O)c(Cl)c1COCC(F)(F)F`: the “activity change, negative = cytotoxicity” value was 2.61% (inactive).
On to `O=C(Cl)c1ccccc1`, for which the “activity change, negative = cytotoxicity” value was 4.75% (inactive).
`C#CCOC(=O)/C=C(C)/C=C/CC(C)CCCC(C)C` (stereo not drawn): the “activity change, negative = cytotoxicity” value was 6.69% (inactive).
The same measure, in the same setting: as for `O=C(O)C(Br)(Br)Br`, the figure is -1.73% (inactive); as for `CNC(=O)Oc1ccccc1C(C)C`, -1.05% (inactive).
Still for that read-out and setting: as for `CCCCCCC(=O)CCCCCC/C=C/C[C@@H](O)[C@H](O)[C@@](N)(CO)C(=O)O`, the figure is -0.265% [at 19 µM] (inactive).

For another assay, the target named is Androgen receptor (Homo sapiens) (UniProt P10275). Kind of assay: qHTS assay to identify small molecule agonists of the androgen receptor (AR) signaling pathway in the presence of an antagonist (AID 1259381). Also: nearly all actives have a fitted effect of over 15% in size. Also: potency is read from the fitted curve at half-maximal effect. The following applies: MDA-kb2 MMTV-luciferase, AR agonist + nilutamide, 16 h; series mostly up to 92.4 µM; activation: at the top concentration. The procedure, abridged: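 Using human MDA-kb2 cells with an MMTV promoter–luciferase construct (AR and GR response elements), agonist activity is scored under 3.0uM nilutamide (final) co-treatment; 16hr incubation, 37C, luminescence readout via ONE-Glo.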
Androgen receptor (Homo sapiens), sequence (P10275 whole entry, looked up): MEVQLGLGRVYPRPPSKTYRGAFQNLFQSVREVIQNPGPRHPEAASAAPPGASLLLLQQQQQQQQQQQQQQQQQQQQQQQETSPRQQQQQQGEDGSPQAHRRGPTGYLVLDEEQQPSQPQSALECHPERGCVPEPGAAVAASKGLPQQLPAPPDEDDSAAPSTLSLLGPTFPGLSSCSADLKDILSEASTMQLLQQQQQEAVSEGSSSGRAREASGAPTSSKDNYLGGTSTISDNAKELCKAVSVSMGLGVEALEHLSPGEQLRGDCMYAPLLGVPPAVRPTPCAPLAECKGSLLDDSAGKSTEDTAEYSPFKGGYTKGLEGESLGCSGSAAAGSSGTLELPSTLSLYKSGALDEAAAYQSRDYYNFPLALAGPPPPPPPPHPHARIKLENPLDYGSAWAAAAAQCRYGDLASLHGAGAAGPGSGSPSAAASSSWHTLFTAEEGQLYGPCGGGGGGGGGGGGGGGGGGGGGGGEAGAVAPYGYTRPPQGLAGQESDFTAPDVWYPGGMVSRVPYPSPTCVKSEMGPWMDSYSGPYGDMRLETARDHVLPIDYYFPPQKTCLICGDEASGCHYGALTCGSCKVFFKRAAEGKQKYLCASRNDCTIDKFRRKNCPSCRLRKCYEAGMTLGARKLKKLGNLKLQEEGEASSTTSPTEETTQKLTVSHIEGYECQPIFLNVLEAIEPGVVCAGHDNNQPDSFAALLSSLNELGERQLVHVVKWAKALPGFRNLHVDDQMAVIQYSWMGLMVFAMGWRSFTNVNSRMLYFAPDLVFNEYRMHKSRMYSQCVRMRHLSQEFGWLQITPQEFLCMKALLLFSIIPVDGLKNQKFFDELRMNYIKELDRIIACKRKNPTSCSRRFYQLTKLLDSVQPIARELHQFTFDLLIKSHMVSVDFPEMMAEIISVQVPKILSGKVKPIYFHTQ
Consider `CCOC(=O)NC(C)(C)Cc1ccc(Cl)cc1`, for which the “activation” value was -1.67% [at 42.5 µM] (inactive).
Still for that read-out and setting: to `CNC(=O)O/N=C(/CSC)C(C)(C)C` belongs 0.754% (inactive).
Regarding `CCOC(=O)CC(SP(=S)(OC)OC)C(=O)OCC` (stereo not drawn), the Potency is 27.3 µM (active) and inactive.
Turning to `CNC(=O)Oc1ccccc1C(C)C`, the “activation” value was 0.331% (inactive).

System in another assay: not listed separately
Kind of assay: qHTS assay to identify small molecule antagonists of the estrogen receptor beta (ER-beta) signaling pathway - cell viability counter screen (AID 1259382; active = well fitted curve in the direction sought with a large enough effect in the repeat runs; an effect the other way counts as inactive or inconclusive; also: nearly all actives have a fitted effect of over 55% in size). The following applies: ER-beta-UAS-bla HEK293T viability, CellTiter-Glo luminescence, 16 h; series mostly up to 92.4 µM; activity change, negative = cytotoxicity: at the top concentration. The gist of the method: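 Agonist-stimulated (1nM E2) ER-beta-UAS-bla HEK293T cells are incubated with library compounds for 16 hr at 37C. Cell viability is then assessed in the reporter-assay wells by adding CellTiter-Glo and reading luminescence after 30 min.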
As for `N#CC(Br)(Br)C(N)=O`, the “activity change, negative = cytotoxicity” value was 11.7% (inactive).
Same read-out and setting: as for `C=CCC1(C(C)CC)C(=O)NC(=O)NC1=O` (stereo not drawn), the figure is 1.29% [at 42.5 µM] (inactive); as for `CCCC(C)C1(CC)C(=O)N=C(S)NC1=O` (stereo not drawn), 6.01% [at 42.5 µM] (inactive); as for `C[C@@H](N)[C@@H](O)c1ccccc1`, -1.19% [at 42.5 µM] (inactive).
Still for that read-out and setting: to `O=[N+]([O-])c1cccc(CCl)c1` belongs 2.28% (inactive); to `CNC(=O)O/N=C(/CSC)C(C)(C)C`, -1.51% (inactive); to `CCOP(=O)(CN(CCO)CCO)OCC`, 12.7% (inactive).
For `CCCCS(=O)(=O)Cl`, the “activity change, negative = cytotoxicity” value was 4.03% (inactive).
Same read-out and setting: as for `CC(C)C(C)(N)C#N` (stereo not drawn), the figure is 1.91% (inactive); as for `NNCc1ccccc1`, -5.42% (inactive).
Turning to `CCOC(=O)CC(SP(=S)(OC)OC)C(=O)OCC` (stereo not drawn), the Potency result is “inactive”.
For `ClCC1CO1` (stereo not drawn), the “activity change, negative = cytotoxicity” value was -1.21% (inactive).
The same measure, in the same setting: to `COC(=O)[C@@H](N)CCCN/C(N)=N/[N+](=O)[O-]` belongs 12% [at 42.5 µM] (inactive); to `CC(Cl)(Cl)Cl`, -0.68% (inactive); to `N#CN=C1SCCN1Cc1ccc(Cl)nc1`, 0.718% (inactive).
Still for that read-out and setting: as for `CCN[C@H](C)Cc1cccc(C(F)(F)F)c1`, the figure is -17.4% (inactive); as for `CCN[C@@H](C)Cc1cccc(C(F)(F)F)c1`, -2.56% [at 42.5 µM] (inactive).
Same read-out and setting: to `CCCN1CCC[C@@H]2Cc3nc(N)ncc3C[C@H]21` belongs -2.42% [at 42.5 µM] (inactive); to `CCOC(=O)C(SP(=S)(OC)OC)c1ccccc1` (stereo not drawn), -2.23% (inactive).
Consider `Cc1cccc2sc3nncn3c12`, for which the “activity change, negative = cytotoxicity” value was -2.64% (inactive).
Take `COc1cc(CC(C)N)cc(OC)c1OC` (stereo not drawn): the “activity change, negative = cytotoxicity” value was 7.33% (inactive).
As for `CN1COCN(Cc2cnc(Cl)s2)/C1=N\[N+](=O)[O-]`, the “activity change, negative = cytotoxicity” value is 3.83% (inactive).
The same measure, in the same setting: to `CS(=O)(=O)c1ccc(C(=O)C2C(=O)CCCC2=O)c(Cl)c1COCC(F)(F)F` belongs 1.92% (inactive); to `O=C(Cl)c1ccccc1`, 4.49% (inactive); to `O=C(O)C(Br)(Br)Br`, 1.3% (inactive).
Same read-out and setting: to `Cc1ccc(-c2nc3ccc(C)cn3c2CC(=O)N(C)C)cc1` belongs 0.296% [at 42.5 µM] (inactive).
Still for that read-out and setting: as for `CNC(=O)Oc1ccccc1C(C)C`, the figure is 0.272% (inactive); as for `CCCCCCC(=O)CCCCCC/C=C/C[C@@H](O)[C@H](O)[C@@](N)(CO)C(=O)O`, 5.36% [at 19 µM] (inactive).

Another assay has as its target Estrogen receptor (Homo sapiens) (UniProt P03372). In words: qHTS assay to identify small molecule agonists of the estrogen receptor alpha (ER-alpha) signaling pathway in the presence of an antagonist (AID 1259383). Also: top concentration of the series differs between compounds; nearly all actives have a fitted effect of over 15% in size. Conditions: VM7Luc4E2 cells, ERE-luciferase, +ICI-182,780, 22 h; series mostly up to 92.4 µM; activation: at the top concentration. The procedure, abridged:
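Using VM7Luc4E2 cells seeded 24hr before treatment, antagonist ICI-182,780 (10.0nM final) was added, followed by compounds at 15 concentrations. Plates incubated 22hr; ONE-Glo luminescence quantified reporter activity.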
As to `C=CCC1(C(C)CC)C(=O)NC(=O)NC1=O` (stereo not drawn), the “activation” value is -0.764% [at 42.5 µM] (inactive).
Take `CCOC(=O)NC(C)(C)Cc1ccc(Cl)cc1`: the “activation” value is 0.363% [at 42.5 µM] (inactive).
Still for that read-out and setting: as for `CNC(=O)O/N=C(/CSC)C(C)(C)C`, the figure is -1.27% (inactive); as for `CC(C)(N)Cc1ccc(Cl)cc1`, -0.186% [at 42.5 µM] (inactive).
The same measure, in the same setting: as for `CCOP(=O)(CN(CCO)CCO)OCC`, the figure is -0.107% (inactive).
In the case of `CCOC(=O)CC(SP(=S)(OC)OC)C(=O)OCC` (stereo not drawn), the Potency entry is “inactive”.
As to `Brc1c(Br)c(Br)c(Br)c(Br)c1Br`, the activation was -2.37% [at 8.39 µM] (inactive).
In the case of `ClCC1CO1` (stereo not drawn), the “activation” value was -2.98% (inactive).
The same measure, in the same setting: as for `N#CN=C1SCCN1Cc1ccc(Cl)nc1`, the figure is 1.09% (inactive).
Same read-out and setting: as for `CCN[C@H](C)Cc1cccc(C(F)(F)F)c1`, the figure is 0.429% (inactive); as for `CCN[C@@H](C)Cc1cccc(C(F)(F)F)c1`, -0.521% [at 42.5 µM] (inactive); as for `CCCN1CCC[C@@H]2Cc3nc(N)ncc3C[C@H]21`, -3% [at 42.5 µM] (inactive).
On to `CCCCOC(C)=O`, for which the “activation” value is -0.698% (inactive).
`Cc1cccc2sc3nncn3c12`: the “activation” value was 0.0386% (inactive).
In the case of `COc1cc(CC(C)N)cc(OC)c1OC` (stereo not drawn), the “activation” value is -1.06% (inactive).
Still for that read-out and setting: as for `CS(=O)(=O)c1ccc(C(=O)C2C(=O)CCCC2=O)c(Cl)c1COCC(F)(F)F`, the figure is 0.369% (inactive).
For the compound `O=C(Cl)c1ccccc1`, the “activation” value is 0.489% (inactive).
Still for that read-out and setting: to `C#CCOC(=O)/C=C(C)/C=C/CC(C)CCCC(C)C` (stereo not drawn) belongs -0.327% (inactive); to `O=C(O)C(Br)(Br)Br`, -0.0006% (inactive).
The same measure, in the same setting: to `Cc1ccc(-c2nc3ccc(C)cn3c2CC(=O)N(C)C)cc1` belongs 6.88% [at 42.5 µM] (inactive); to `CNC(=O)Oc1ccccc1C(C)C`, 0.0402% (inactive); to `CCCCCCC(=O)CCCCCC/C=C/C[C@@H](O)[C@H](O)[C@@](N)(CO)C(=O)O`, -1.01% [at 19 µM] (inactive).

System in a further assay: not listed separately
In words: qHTS assay to identify small molecule agonists or antagonists of the thyroid stimulating hormone receptor (TSHR) signaling pathway - wild type cell line counter screen (AID 1259384). The following applies: HEK293 wild type, cAMP HTRF counter-screen, stronger effect = higher value; series mostly up to 92.4 µM; cAMP activity change: at the top concentration. The procedure, abridged: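 Wild-type Hek293 cells, 800/well, 18 h at 37C, then compound with Ro20-1724 for 30 min RT. cAMP by HTRF (cAMP-d2/anti-cAMP cryptate), 1 h RT, fluorescence read. 15 concentrations, triplicates.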
Consider `CCOC(=O)NC(C)(C)Cc1ccc(Cl)cc1`, for which the “cAMP activity change” value is -3.89% [at 42.5 µM] (inactive).
On the same count and under the same terms, as for `C[C@@H](N)[C@@H](O)c1ccccc1`, the figure is 0.31% [at 42.5 µM] (inactive); as for `O=[N+]([O-])c1cccc(CCl)c1`, 3.08% (inactive); as for `CNC(=O)O/N=C(/CSC)C(C)(C)C`, 4.72% (inactive).
`CC(C)(N)Cc1ccc(Cl)cc1`: the “cAMP activity change” value is 6.46% [at 42.5 µM] (inactive).
`CCCCS(=O)(=O)Cl`: the “cAMP activity change” value is -0.117% (inactive).
As to `NNCc1ccccc1`, the “cAMP activity change” value was -3.63% (inactive).
On to `CCOC(=O)CC(SP(=S)(OC)OC)C(=O)OCC` (stereo not drawn), for which the compound was classed as inactive.
For the compound `Brc1c(Br)c(Br)c(Br)c(Br)c1Br`, the cAMP activity change is 7.95% [at 8.39 µM] (inactive).
As to `ClCC1CO1` (stereo not drawn), the “cAMP activity change” value was -0.462% (inactive).
On the same count and under the same terms, to `CC(Cl)(Cl)Cl` belongs -4.19% (inactive).
Still for that read-out and setting: as for `N#CN=C1SCCN1Cc1ccc(Cl)nc1`, the figure is -2.92% (inactive).
The same measure, in the same setting: to `CCN[C@H](C)Cc1cccc(C(F)(F)F)c1` belongs -0.473% (inactive).
Consider `CCN[C@@H](C)Cc1cccc(C(F)(F)F)c1`, for which the “cAMP activity change” value is -0.157% [at 42.5 µM] (inactive).
The same measure, in the same setting: to `CCCN1CCC[C@@H]2Cc3nc(N)ncc3C[C@H]21` belongs 8.66% [at 42.5 µM] (inactive); to `CCOC(=O)C(SP(=S)(OC)OC)c1ccccc1` (stereo not drawn), -1.26% (inactive); to `CCCCOC(C)=O`, 1.15% (inactive).
With `Cc1cccc2sc3nncn3c12`, the “cAMP activity change” value was 5.29% (inactive).
On the same count and under the same terms, as for `NCC1(CC(=O)O)CCCCC1`, the figure is 1.27% [at 42.5 µM] (inactive); as for `CCN1CCCC1CNC(=O)C(O)(c1ccccc1)c1ccccc1` (stereo not drawn), 4.24% [at 42.5 µM] (inactive); as for `COc1cc(CC(C)N)cc(OC)c1OC` (stereo not drawn), -8.8% (inactive).
Regarding `CN1COCN(Cc2cnc(Cl)s2)/C1=N\[N+](=O)[O-]`, the “cAMP activity change” value is 0.0785% (inactive).
Turning to `CS(=O)(=O)c1ccc(C(=O)C2C(=O)CCCC2=O)c(Cl)c1COCC(F)(F)F`, the “cAMP activity change” value was 1.34% (inactive).
The same measure, in the same setting: to `O=C(Cl)c1ccccc1` belongs 6.21% (inactive); to `O=C(O)C(Br)(Br)Br`, -3.43% (inactive); to `Cc1ccc(-c2nc3ccc(C)cn3c2CC(=O)N(C)C)cc1`, -10.6% [at 42.5 µM] (inactive).
Take `CNC(=O)Oc1ccccc1C(C)C`: the “cAMP activity change” value is -1.05% (inactive).
Same read-out and setting: as for `CCCCCCC(=O)CCCCCC/C=C/C[C@@H](O)[C@H](O)[C@@](N)(CO)C(=O)O`, the figure is 0.106% [at 18.9 µM] (inactive).
